Measurements from PubChem BioAssay (NCI).
This is part of a sample that, as a whole, favours compounds with a hit. Of some 83,000 tested, about 20% had one in any assay.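 Percent growth is the endpoint: 0 to 100 indicates growth inhibition (40 means 60% inhibition), 0 means no net growth, and negative values indicate cell death.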 Unmarked numbers belong to inactive results. Active and inactive are the calls of the source.

Tested on: MOLT-4 leukemia
Assay: NCI-60 one-dose screen, 48 h (100 = growth as untreated, 0 = no growth, -100 = all killed)
Details: 10 µM
Protocol: Growth inhibition of the MOLT-4 human tumor cell line is measured as a screen for anti-cancer activity. Cells are grown in 96 well plates and exposed to the test compound for 48 hours. Compounds are tested at a single concentration, which is 10^-5 M for most compounds. The reported endpoint is percent growth (GI% or GIPRCNT), where numbers from 0 - 100% represent growth inhibition, and numbers from -100% - 0 represent cell death. For example, a value of 40 represents 60% growth inhibition. A value of 0 means no net growth occurred over the course of the experiment. A value of -40 indicates 40% of cells at the beginning of the experiment died by the end of the experiment. A value of -100 means all cells are dead at the end of the experiment.
NCI-60 Human Tumor Cell Lines Screen was performed using the standard one-dose NCI protocol, which is described in more detail at https://dtp.cancer.gov/discovery_development/nci-60/default.htm.
Compounds with GIPRCNT values below 10 were considered active. Activity score was based on GIPRCNT using the following formula: […]
Score is 0 for GIPRCNT values of 100 or above, 50 for GIPRCNT values of 0, and 100 for GIPRCNT values of -100.

Row | SMILES | growth
1 | CCC(C)(C)C1CCC(O)CC1 (stereo not given) | 106%
2 | O=C(NN=C1CCCCC1)C(=O)NN=C1CCCCC1 | 90.9%
3 | CN(C)Cc1cc(C(C)(C)CC(C)(C)C)ccc1O | 86.4%
4 | O=C1N(C[P+](c2ccccc2)(c2ccccc2)c2ccccc2)CCCN1C[P+](c1ccccc1)(c1ccccc1)c1ccccc1 | 97.7%
5 | O=[N+]([O-])c1cccc(N=Nc2ccc(O)cc2O)c1 | 50.2%
6 | CCC/C=C(\C)C(C)(C#N)C(=O)OCC (stereo not given) | 104%
7 | c1ccc2c(N3CCCCC3)ncnc2c1 | 91.2%
8 | CCCCC(CC)COC(C)=O (stereo not given) | 105%
9 | CC1=NN(c2ccccc2)C(=O)/C1=C\N1CC(=O)NC1=S | 102%
10 | CC1=CC(C)(C)NC(=S)N1c1ccc(S(=O)(=O)O)c2cccc(S(=O)(=O)O)c12 | 114%
11 | CN(c1ccccc1)c1ncnc2c1ncn2C | 95.6%
12 | CC(C)=CC(=O)OC(=O)C=C(C)C | 101%
13 | COc1ccc(-c2cc3c(nn2)-c2ccccc2C3=O)cc1 | 57.1%
14 | c1ccc(CN2COc3c(ccc4c3OCN(Cc3ccccc3)C4)C2)cc1 | 0.409% (active)
15 | C#CC(C(C)C)N(CCO)CCCC (stereo not given) | 107%
16 | O=C(c1ccc(O)cc1)c1ccc(O)cc1 | 102%
17 | CCOc1ccccc1/C=N/Nc1nc2ccccc2o1 | 81.7%
18 | NC(=O)c1ccc(N=C(N)N=C(N)N)cc1 | 103%
19 | CC(=O)Cc1ccc(-c2ccccc2)cc1 | 117%
20 | CC(CN1CCCCC1)NC(=O)c1scnc1-c1ccccc1 (stereo not given) | 104%

Row | SMILES | growth
21 | OCCN1CCOCC1 | 104%
22 | CC(=O)c1ccc(C(C)(C)C)cc1 | 98.9%
23 | CCCCOC(=O)c1ccc(C(C)C)cc1 | 83.3%
24 | Cc1ccc(C(=O)N/N=C/c2ccc3c(c2)OCO3)cc1 | 91.2%
25 | COc1ccc(C)cc1OC | 110%
26 | C#Cc1cccc(NC(=O)c2ccc(Cl)cc2Cl)c1 | 82.1%
27 | CCC/C=C(/C(C)=O)C(=O)OCC | 135%
28 | Cc1ccc(C)n1-c1ccsc1C(=O)NNC(=O)CCl | 92.9%
29 | S=C1NCc2cncnc2N1 | 95.6%
30 | O=C(O)c1cccc([N+](=O)[O-])c1O | 99.5%
31 | COC(=O)c1cccnc1 | 98.3%
32 | Cc1cccc([N+](=O)[O-])c1Cl | 122%
33 | CC(C)=NNC(N)=S | 60.4%
34 | CC(C)C(C#N)(C(C)C)C(C)C | 104%
35 | NC(=S)NN=C1CCCC1 | 66.1%
36 | CC1(C)Nc2cccc3c(N=Nc4ccc(N=Nc5ccccc5)c5ccccc45)ccc(c23)N1 | 115%
37 | O=[N+]([O-])c1ccc(N=Nc2ccccc2)cc1 | 79.1%
38 | COc1cc(/C=N\Nc2ccccc2)ccc1OC(=O)c1ccccc1 | 38.5%
39 | CCCCNC(=O)C(=O)NCCCC | 129%
40 | O=c1[nH]cc(Cl)cc1O | 92.1%
